Only some compounds are listed: those with a hit (about 2.5% of all), similar ones and a draw of the others.
MEKK2 WT-MEK5: raises or lowers MEK5 binding to wildtype human MEKK2 PB1 domain; 1.1% of 290,000 active; Q9Y2U5; AID 1531; binding response (% of control), % at 10 µM; bead flow cytometry, Alexa488-MEK5 binding to MEKK2 WT; actives lie on both sides; in the data active = binding response below about 67% or above about 130%
GRK2 inh: inhibitors of human GRK2 displacing RNA aptamer; bead flow cytometry, FAM-aptamer displacement from GRK2; inhibition of aptamer binding, % at 10 µM; 0.59% of 330,000 active; AID 488847;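 active = inhibition of aptamer binding above 40%, roughly 3 SD of noise, on plates passing a quality check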;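 note: median bead fluorescence of bound FAM aptamer so fluorescent compounds give negative values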
MEKK2 mut-MEK5: signal of MEK5 binding to mutant human MEKK2 PB1 domain; bead flow cytometry, Alexa488-MEK5 binding to MEKK2 mutant; percent response, % at 10 µM; 0.35% of 290,000 active; AID 1530; in the data active = percent response above about 24%, passing the limit was not always enough
MEKK3 PB1 HTS: MEKK3-MEK5 PB1 interaction, increase or decrease | bead-based flow cytometry, Alexa488-MEK5 binding to MEKK3; actives lie on both sides; 0 = blocked by unlabeled MEK5, 100 = vehicle | binding response (% of control), % at 10 µM | 1.4% of 290,000 active | AID 1529;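 active = binding response more than 3 SD above or below the average of its plate-row segment, actives on both sides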;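 note: Alexa488 bead fluorescence after subtracting the streptavidin-only scavenger bead signal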
Target sequence (Q99759 whole entry, looked up): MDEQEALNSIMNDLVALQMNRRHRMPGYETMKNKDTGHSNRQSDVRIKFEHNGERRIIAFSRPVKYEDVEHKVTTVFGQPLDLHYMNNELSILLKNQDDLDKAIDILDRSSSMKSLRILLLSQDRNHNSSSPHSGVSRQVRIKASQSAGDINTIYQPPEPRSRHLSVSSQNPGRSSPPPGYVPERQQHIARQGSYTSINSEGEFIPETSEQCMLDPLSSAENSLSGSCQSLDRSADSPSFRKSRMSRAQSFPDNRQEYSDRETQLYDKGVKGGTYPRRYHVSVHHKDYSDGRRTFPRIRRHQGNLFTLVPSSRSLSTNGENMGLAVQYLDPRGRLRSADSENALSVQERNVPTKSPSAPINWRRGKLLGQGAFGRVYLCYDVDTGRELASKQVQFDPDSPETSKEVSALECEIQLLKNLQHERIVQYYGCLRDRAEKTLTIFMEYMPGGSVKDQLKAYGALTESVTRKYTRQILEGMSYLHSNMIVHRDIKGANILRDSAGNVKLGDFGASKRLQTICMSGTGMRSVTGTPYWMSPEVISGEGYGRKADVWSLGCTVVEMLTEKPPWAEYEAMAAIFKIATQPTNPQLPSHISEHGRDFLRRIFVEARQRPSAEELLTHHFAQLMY
GRK2 inh confirm: human GRK2 inhibition confirmation, cherry pick 1; aptamer displacement, % at 10 µM; AID 504451; shares compounds with GRK2 inh; bead-bound GRK2, FAM-aptamer displacement, flow cytometry; 4% of 2,000 active;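 active = aptamer displacement above 40%, near three times the noise of non-fluorescent compounds, on plates passing quality checks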;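 note: negative values mostly reflect intrinsic compound fluorescence rather than true enhancement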
Aptamer quench: counter-screen for GRK2 aptamer inhibitors: fluorescent aptamer quenchers. shares compounds with GRK2 inh. Fluorescent RNA aptamer beads, quenching, flow cytometry; stronger effect = higher value. fluorescence change (kMESF span), kMESF (concentration not given with the values). 110 tested, under 10 active;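 active = compounds whose bead fluorescence drops by more than 37 kMESF across the dose range, marking them as dye quenchers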
Aptamer quench SP: quenches fluorescent RNA aptamer, GRK2 hit artifact; 2,000 tested, under 10 active; Carboxyfluorescein RNA aptamer on beads, flow cytometry quenching; stronger effect = lower value; shares compounds with GRK2 inh; fluorescence response (% of DMSO), % at 10 µM;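 active = compounds that quench the bead-bound fluorescent RNA probe, cutting fluorescence to under half of the solvent control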;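 note: counterscreen run without GRK2 so only probe quenching by compound is measured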
GRK2 confirm 2: human GRK2 inhibition confirmation, cherry pick 2; 360 tested, under 10 active; shares compounds with GRK2 inh; bead-bound GRK2, FAM-aptamer displacement, flow cytometry; inhibition of aptamer binding, % at 10 µM;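 active = inhibition of aptamer binding above 40%, about triple the noise seen with nonglowing compounds, on plates passing quality control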;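 note: negative values mostly come from compounds that fluoresce themselves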
FAM quench SP: counter-screen for GRK2 binding hits: quenchers of fluorescent RNA aptamer; fluorescence response vs DMSO, % at 10 µM; 360 tested, under 10 active; carboxyfluorescein RNA aptamer beads, flow cytometry quenching; stronger effect = lower value; shares compounds with GRK2 inh;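 active = response vs DMSO under 50%, meaning signal dropped by over half, treated as fluorescence quencher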;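 note: labelled aptamer on streptavidin beads without GRK2 as a quench counter-screen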
Each line names hits and unclear results; the compound was inactive in the other large screens (follow-up assays come after a bar, where shown).

COc1ccc(-n2c(O)c(C=Nc3ccccc3)c3ccccc3c2=O)cc1	none
COc1ccc(OCCN2CCN(C(=O)c3ccc(OC)cc3)CC2)cc1	none
O=C(O)c1ccc(-n2cccc2/C=C2/SC(=O)N(CC(=O)N3CCCC3)C2=O)cc1	GRK2 inh 82 | GRK2 inh confirm 63 | Aptamer quench inactive | Aptamer quench SP inactive
COc1ccccc1CNC(=O)Cn1ccsc1=N	none
Cc1c(NS(=O)(=O)c2ccc3[nH]c(=O)[nH]c3c2)c(=O)n(-c2ccccc2)n1C	GRK2 inh 75 | GRK2 inh confirm inactive | Aptamer quench SP inactive
CCCC(c1nnnn1Cc1cccs1)N1CCN(C2CCCC2)CC1 (stereo not drawn)	none
O=C(O)c1ccc(/C=C/c2ccc3cccc(O)c3n2)cc1	none (no result: GRK2 inh)
S=C(NNC(=S)Nc1ccccc1)Nc1ccccc1	none
CCN1/C(=C\C(=S)Nc2ccccc2)Sc2ccccc21	none
c1ccc(-c2nnc(C(c3ccccc3)c3ccccc3)o2)cc1	none
Cc1cccc(C)c1-n1c(C)nn(-c2ncc(C(F)(F)F)cc2Cl)c1=O	GRK2 inh 90 | GRK2 inh confirm inactive | Aptamer quench SP inactive
CC(NC(=O)COC(=O)c1c[nH]c2ccccc12)c1ccccc1 (stereo not drawn)	none (no result: MEKK2 WT-MEK5, MEKK2 mut-MEK5, MEKK3 PB1 HTS) | GRK2 inh confirm inactive | Aptamer quench SP inactive
O=C(O)c1cc(Cl)c(Cl)cc1C(=O)Nc1cccnc1	none
CCn1nc(NC(=O)C(C)(C)C)c2cc3cccc(C)c3nc21	GRK2 inh 50 | GRK2 inh confirm inactive | Aptamer quench SP inactive
COc1ccc(OC)c(N2C(=O)[C@@H]3C(c4ccccc4Cl)=NO[C@@H]3C2=O)c1	GRK2 inh 70 | GRK2 inh confirm 98 | Aptamer quench inactive | Aptamer quench SP inactive
OC(c1cccc(OCc2ccccc2)c1)c1nnc(-c2ccccc2)o1 (stereo not drawn)	none | GRK2 inh confirm inactive | Aptamer quench SP inactive
Cc1cccnc1NC(=O)CCNC(=O)c1ccccc1Cl	GRK2 inh 44 | GRK2 confirm 2 inactive | FAM quench SP inactive
CN(C)S(=O)(=O)c1ccc(N2CCCC2)c(C(=O)Nc2nc3c(ccc4ccccc43)s2)c1	none | GRK2 confirm 2 inactive | FAM quench SP inactive
CCC(CC)NC(=O)COC(=O)c1ccc(OCC(=O)Nc2ccccc2OC)c(OC)c1	none
CC(=O)CSc1nc2cc3c(cc2cc1C#N)OCCO3	GRK2 inh 60 | GRK2 confirm 2 inactive | FAM quench SP inactive
Cc1ccc(Sc2cc(NCCCO)c([N+](=O)[O-])c3nonc23)cc1	none
COC(OC)c1ccnc(-c2ccc(OC(=O)c3ccc(F)cc3)cc2)n1	GRK2 inh 59.0 | GRK2 inh confirm inactive | Aptamer quench SP inactive
O=C1OC(/C(=C\Nc2ccc(F)cc2F)[N+](=O)[O-])c2ccccc21 (stereo not drawn)	none
C/C(=C\C(=O)c1ccc(C)cc1)Nc1cccc(O)c1	none (no result: MEKK2 WT-MEK5, MEKK2 mut-MEK5, MEKK3 PB1 HTS) | GRK2 inh confirm inactive | Aptamer quench SP inactive
COc1ccccc1CCC(=O)Nc1cccc(S(=O)(=O)N2CCOCC2)c1	none
COc1ccc(S(=O)(=O)N(CCC#N)Cc2ccco2)cc1OC	none
CCCCn1c(N)c(N(CC(C)C)C(=O)C2CCN(c3ncnc4sc(C)c(C)c34)CC2)c(=O)[nH]c1=O	none (no result: MEKK2 WT-MEK5, MEKK2 mut-MEK5, MEKK3 PB1 HTS)
Cc1ccc(CNCC(O)(c2ccccc2)c2ccccc2)cc1	none
C/C(=N\Nc1nc2ccccc2[nH]1)c1ccc(N2CCOCC2)cc1	GRK2 inh 52.0 | GRK2 inh confirm inactive | Aptamer quench SP inactive
CCN(CC)Cc1csc(C(N)=O)c1	none | GRK2 inh confirm inactive | Aptamer quench SP inactive
O=C(CCC(=O)Nc1ccc(Br)cc1)N/N=C/c1ccccc1F	none
COc1ccc(NC(=O)CSc2nnc3ccc(-c4cccnc4)nn23)cc1OC	none (no result: MEKK2 WT-MEK5, MEKK2 mut-MEK5, MEKK3 PB1 HTS)
CCC(=O)Nc1ccc(OCc2nnc3c4ccccc4c(C)nn23)cc1	none
Cc1cc(C(=O)Nc2ccncc2)c2ccccc2n1	none
O=C(Cn1cnc2scc(-c3cccc([N+](=O)[O-])c3)c2c1=O)NCc1ccco1	GRK2 inh 88 | GRK2 inh confirm inactive | Aptamer quench SP inactive
Cn1c(=O)n(CCc2ccccc2)c(=O)c2c1ncn2Cc1ccccc1	GRK2 inh 74 | GRK2 inh confirm inactive | Aptamer quench SP inactive
COC(=O)CCC(=O)OC1(C)C(=O)C2=CN(Cc3ccc(OC)cc3)C(c3ccc(OC)cc3)=CC2=C(Br)C1=O (stereo not drawn)	none (no result: MEKK2 WT-MEK5)
COCCN(C(=S)Nc1ccc(OC)cc1)C1CCN(C(C)=O)CC1	none
Cn1nccc1C(=O)Nc1ccc2c(c1)OCCO2	GRK2 inh 100 | GRK2 inh confirm inactive | Aptamer quench SP inactive
O=C(NCCCCCCNC(=O)N1CCCCCC1)N1CCCCCC1	none
O=S(=O)(c1ccc(F)c(F)c1F)N1CCN(C(=S)NCc2ccccc2)CC1	none
CCCN1C(=O)/C(=C/c2ccc3c(c2)OCO3)NC1=S	none (no result: GRK2 inh)
COc1ccc(C2=NO[C@@H]3C(=O)N(c4c(C)cccc4C)C(=O)[C@H]23)cc1OC	none | GRK2 confirm 2 inactive | FAM quench SP inactive
COc1ccc(-c2nn(-c3ccccc3)cc2/C=C2/SC(=S)N(CCC(=O)O)C2=O)c(C)c1	GRK2 inh 80 | GRK2 inh confirm inactive | Aptamer quench SP inactive
N#C/C(=N\Nc1ccc(S(=O)(=O)N2CCc3ccccc32)cc1)C(N)=S	none
CN(C)c1ccc(N=Nc2ccc(C(=O)O)cc2)cc1	GRK2 inh 54 | GRK2 inh confirm inactive | Aptamer quench SP inactive
O=C(CCN1C(=O)c2ccccc2S1(=O)=O)Nc1ccccc1F	none (no result: GRK2 inh)

Compound activity from PubChem BioAssay.
